Laboratory results reported in PubChem BioAssay (Tox21).
Results filed as inconclusive are left out. Activity calls are given as the source filed them. Unless noted, the call rests on the fitted dose curve; in most records, active means well fitted curve in the direction sought with a large enough effect in the repeat runs; inconclusive means weak or mixed curves; inactive means no such curve, though single readings can be large; an effect the other way counts as inactive or inconclusive.

Key:
[1] = qHTS assay to identify small molecule antagonists of the estrogen receptor alpha (ER-alpha) signaling pathway using the BG1 cell line in the presence of 0.1 nM 17-beta-estradiol - cell viability counter screen (AID 1259241); further: nearly all actives have a fitted effect of over 40% in size; further: potency means the concentration at half of the fitted maximal effect
Procedure, shortened: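 Cells were plated and left 24 hr, compounds in DMSO were pinned in, 17beta-estradiol was added to 0.1 nM final, and after 22 hr CellTiter-Fluor reagent was added for 30 min before fluorescence was read.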

[2] = qHTS assay to identify small molecule antagonists of the androgen receptor (AR) signaling pathway using the MDA cell line in the presence of 0.5 nM R1881 - cell viability counter screen (AID 1259242); further: nearly all actives have a fitted effect of over 45% in size; further: potency means the concentration at half of the fitted maximal effect
Procedure, shortened: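 Fluorescence from CellTiter-Fluor, which reports protease activity of live cells, was read 30 min after reagent addition to MDA-kb2 cells that had been incubated 16 hr with compound and 0.5 nM R1881.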

[3] = molecular target: Estrogen receptor (Homo sapiens) (UniProt P03372); test: qHTS assay to identify small molecule antagonists of the estrogen receptor alpha (ER-alpha) signaling pathway using the BG1 cell line in the presence of 0.1 nM 17-beta-estradiol (AID 1259244); further: nearly all actives have a fitted effect of over 50% in size; further: potency means the concentration at half of the fitted maximal effect
Procedure, shortened: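 Quantitative high-throughput screen in VM7Luc4E2 cells: compound plus 0.1 nM E2 (final), 22 h, 37C, 5% CO2; ONE-Glo added, 30 min room temperature, luminescence measured.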

[4] = qHTS assay to identify small molecule HDAC inhibitors (AID 1259364); further: nearly all actives have a fitted effect of over 45% in size; further: potency means the concentration at half of the fitted maximal effect
Procedure, shortened: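 Endogenous HDAC class I/II activity was measured in wild-type HCT-116 cells by HDAC-Glo luminescence after 2 h compound treatment.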

[5] = qHTS assay to identify small molecule HDAC inhibitors - cell viability counter screen (AID 1259365); further: nearly all actives have a fitted effect of over 50% in size; further: potency means the concentration at half of the fitted maximal effect
Procedure, shortened: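 Counter screen in wild-type HCT-116 cells: compounds dissolved in DMSO are pin-transferred onto overnight-plated cells and left 2hr at 37C. ATP-based CellTiter-Glo luminescence then measures viable cells.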

[6] = qHTS assay to identify small molecule agonists of the sonic hedgehog signaling (Shh) pathway - cell viability counter screen (AID 1259366); further: nearly all actives have a fitted effect of over 50% in size; further: potency means the concentration at half of the fitted maximal effect
Procedure, shortened: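 Cells are plated at 2,000 per well and left 4hr at 37C, 5% CO2 before compound addition. After 23hr of treatment, CellTiter-Fluor reagent is added for 1hr at 37C and fluorescence is measured.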

[7] = qHTS assay to identify small molecule antagonists of the sonic hedgehog signaling (Shh) pathway - cell viability counter screen (AID 1259367); further: nearly all actives have a fitted effect of over 55% in size; further: potency means the concentration at half of the fitted maximal effect
Procedure, shortened: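 Seed 3T3 Gli1-Luc cells at 2,000 per well; incubate 4 hr; add compound in DMSO, then conditioned medium; incubate at 37C with 5% CO2; add CellTiter-Fluor after 23 hr; read fluorescence 1 hr later.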

[8] = qHTS assay to identify small molecule antagonists of the sonic hedgehog signaling (Shh) pathway (AID 1259369; calls by dose curve; further: nearly all actives have a fitted effect of over 45% in size; further: potency means the concentration at half of the fitted maximal effect)
Procedure, shortened: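 Screening used 3T3Gli1-Luc cells at 2,000 per well, compounds delivered in DMSO, and conditioned medium as agonist stimulus; plates incubated 24hr at 37 C and 5% CO2 before a 30min luciferase step.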

[9] = molecular target: Estrogen receptor beta (Homo sapiens) (UniProt Q92731); test: qHTS assay to identify small molecule agonists of the estrogen receptor beta (ER-beta) signaling pathway (AID 1259377; active means well fitted activation curve with a large enough effect in the signal ratio in the repeat runs, not every such curve was filed as active; the % refers to the signal ratio; further: potency means the concentration at half of the fitted maximal effect)
Procedure, shortened: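 Agonist mode cell assay in GripTite HEK293T cells expressing an ER-beta fusion that drives beta-lactamase from an Upstream Activator Sequence; 16 hr compound exposure at 37C, then 2 h LiveBLAzer B/G FRET substrate at room temperature, fluorescence read-out.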

[10] = molecular target: Estrogen receptor beta (Homo sapiens) (UniProt Q92731); test: qHTS assay to identify small molecule antagonists of the estrogen receptor beta (ER-beta) signaling pathway (AID 1259378; active means well fitted inhibition curve with a large enough effect in the signal ratio in the repeat runs, not every such curve was filed as active; the % refers to the signal ratio)
Procedure, shortened: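 ER-beta-UAS-bla HEK293T cells in 2% charcoal-stripped FBS medium treated with compound plus 1nM final 17-beta-estradiol for 16 hr at 37C. Beta-lactamase reporter read by FRET substrate fluorescence after 2 hours at room temperature.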

[11] = qHTS assay to identify small molecule agonists of the androgen receptor (AR) signaling pathway in the presence of an antagonist - cell viability counter screen (AID 1259379); further: nearly all actives have a fitted effect of over 25% in size; further: potency means the concentration at half of the fitted maximal effect
Procedure, shortened: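 In MDA-kb2 cells (human breast carcinoma, MMTV-luciferase), compounds at 15 concentrations plus 3.0uM nilutamide; 16 hr, 37C, 0% CO2; CellTiter-Fluor fluorescence read for viability.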

[12] = qHTS assay to identify small molecule agonists of the estrogen receptor beta (ER-beta) signaling pathway - cell viability counter screen (AID 1259380); further: nearly all actives have a fitted effect of over 30% in size; further: potency means the concentration at half of the fitted maximal effect
Procedure, shortened: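 Viability of ER-beta-UAS-bla HEK293T cells was determined by CellTiter-Glo luminescence following 16 hr treatment with test compounds at 37C.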

[13] = qHTS assay to identify small molecule antagonists of the estrogen receptor beta (ER-beta) signaling pathway - cell viability counter screen (AID 1259382); further: series mostly up to about 92 µM; nearly all actives have a fitted effect of over 55% in size
Procedure, shortened: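 Tox21 10K library tested in qHTS format on ER-beta-bla HEK293T cells stimulated with 1nM E2; 16 hr treatment at 37C. Same-well CellTiter-Glo luminescence served as the cell viability measure.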

[14] = molecular target: Estrogen receptor (Homo sapiens) (UniProt P03372); test: qHTS assay to identify small molecule agonists of the estrogen receptor alpha (ER-alpha) signaling pathway in the presence of an antagonist (AID 1259383; calls by dose curve; further: top concentration of the series differs between compounds; nearly all actives have a fitted effect of over 15% in size)
Procedure, shortened: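 In VM7Luc4E2 cells, 4,000 per well, compounds at 15 concentrations were co-incubated 22hr at 37C with 10.0nM final ICI-182,780. Luminescence from the stably transfected 4×ERE-luciferase reporter was recorded 30min after ONE-Glo addition.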

[15] = qHTS assay to identify small molecule agonists or antagonists of the thyroid stimulating hormone receptor (TSHR) signaling pathway - wild type cell line counter screen (AID 1259384; calls by dose curve)
Procedure, shortened: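 Wild-type Hek293 cells, 800/well, 18 h at 37C, then compound with Ro20-1724 for 30 min RT. cAMP by HTRF (cAMP-d2/anti-cAMP cryptate), 1 h RT, fluorescence read. 15 concentrations, triplicates.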

[16] = molecular target: Thyrotropin receptor (Homo sapiens) (UniProt P16473); test: qHTS assay to identify small molecule antagonists of the thyroid stimulating hormone receptor (TSHR) signaling pathway (AID 1259385; calls by dose curve; further: nearly all actives have a fitted effect of over 20% in size)
Procedure, shortened: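 TSHR-HEK293 cells (800/well) plated 18 h, then compounds with Ro20-1724 and TSH at 1.5 ng/mL final, 30 min at room temperature. cAMP quantified by HTRF (cAMP-d2/anti-cAMP-cryptate, 1 h); 15 concentrations in triplicate.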

[17] = qHTS assay to identify small molecule agonists of the sonic hedgehog signaling (Shh) pathway (AID 1259368; calls by dose curve; further: nearly all actives have a fitted effect of over 15% in size; further: potency means the concentration at half of the fitted maximal effect)
Procedure, shortened: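 Luminescent signal was taken as a measure of Gli1-controlled luciferase expression in stably transfected NIH/3T3-derived cells that had been treated for 24 hr with compounds delivered in DMSO.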

[18] = qHTS assay to identify small molecule phospholipidosis (PLD) inducers (AID 1259344; active means well fitted curve in the direction sought with a large enough effect; an effect the other way counts as inactive or inconclusive)
Procedure, shortened: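 Quantitative HTS in HepG2: compound plus LipidTOX Red dye for 24 h, paraformaldehyde fixation with Hoechst 33342, widefield high-content imaging; amiodarone as positive and DMSO as negative control.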

Measured: Potency

Estrogen receptor beta (Homo sapiens), sequence (Q92731 whole entry, looked up, the tested form may be a part): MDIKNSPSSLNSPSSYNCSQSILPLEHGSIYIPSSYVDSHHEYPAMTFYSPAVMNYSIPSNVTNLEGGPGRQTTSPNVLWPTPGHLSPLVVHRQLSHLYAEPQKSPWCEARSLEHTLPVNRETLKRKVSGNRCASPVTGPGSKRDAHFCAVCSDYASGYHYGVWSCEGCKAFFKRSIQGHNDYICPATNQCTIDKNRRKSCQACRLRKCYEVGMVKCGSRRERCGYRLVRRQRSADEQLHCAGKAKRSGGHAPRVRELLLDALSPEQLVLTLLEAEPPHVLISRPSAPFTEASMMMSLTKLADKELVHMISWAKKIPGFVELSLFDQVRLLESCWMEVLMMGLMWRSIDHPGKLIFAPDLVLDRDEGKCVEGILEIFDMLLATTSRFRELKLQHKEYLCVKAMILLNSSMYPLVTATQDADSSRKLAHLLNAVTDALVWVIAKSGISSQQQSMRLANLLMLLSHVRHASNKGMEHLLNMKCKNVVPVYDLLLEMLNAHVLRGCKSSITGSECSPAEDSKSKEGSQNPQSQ
Thyrotropin receptor (Homo sapiens), sequence (P16473 whole entry, looked up): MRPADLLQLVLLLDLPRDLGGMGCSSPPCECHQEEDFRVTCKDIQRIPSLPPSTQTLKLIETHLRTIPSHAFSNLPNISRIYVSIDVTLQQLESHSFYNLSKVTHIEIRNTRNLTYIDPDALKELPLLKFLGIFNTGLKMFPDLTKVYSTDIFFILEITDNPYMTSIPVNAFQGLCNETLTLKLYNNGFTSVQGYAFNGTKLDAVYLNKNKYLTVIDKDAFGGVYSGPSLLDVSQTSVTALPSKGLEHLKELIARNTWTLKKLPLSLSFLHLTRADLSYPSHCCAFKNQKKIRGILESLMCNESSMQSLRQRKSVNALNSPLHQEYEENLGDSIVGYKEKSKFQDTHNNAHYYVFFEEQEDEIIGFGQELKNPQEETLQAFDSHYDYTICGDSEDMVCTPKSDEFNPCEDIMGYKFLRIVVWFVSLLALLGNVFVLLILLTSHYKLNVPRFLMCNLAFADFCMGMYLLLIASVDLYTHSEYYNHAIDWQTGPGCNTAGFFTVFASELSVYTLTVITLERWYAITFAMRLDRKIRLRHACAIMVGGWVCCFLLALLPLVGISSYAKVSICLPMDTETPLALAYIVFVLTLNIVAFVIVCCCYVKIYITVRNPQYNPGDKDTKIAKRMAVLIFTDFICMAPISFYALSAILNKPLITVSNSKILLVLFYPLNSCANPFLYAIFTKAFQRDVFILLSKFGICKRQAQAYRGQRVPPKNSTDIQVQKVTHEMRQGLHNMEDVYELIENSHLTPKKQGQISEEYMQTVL
Estrogen receptor (Homo sapiens), sequence (P03372 whole entry, looked up): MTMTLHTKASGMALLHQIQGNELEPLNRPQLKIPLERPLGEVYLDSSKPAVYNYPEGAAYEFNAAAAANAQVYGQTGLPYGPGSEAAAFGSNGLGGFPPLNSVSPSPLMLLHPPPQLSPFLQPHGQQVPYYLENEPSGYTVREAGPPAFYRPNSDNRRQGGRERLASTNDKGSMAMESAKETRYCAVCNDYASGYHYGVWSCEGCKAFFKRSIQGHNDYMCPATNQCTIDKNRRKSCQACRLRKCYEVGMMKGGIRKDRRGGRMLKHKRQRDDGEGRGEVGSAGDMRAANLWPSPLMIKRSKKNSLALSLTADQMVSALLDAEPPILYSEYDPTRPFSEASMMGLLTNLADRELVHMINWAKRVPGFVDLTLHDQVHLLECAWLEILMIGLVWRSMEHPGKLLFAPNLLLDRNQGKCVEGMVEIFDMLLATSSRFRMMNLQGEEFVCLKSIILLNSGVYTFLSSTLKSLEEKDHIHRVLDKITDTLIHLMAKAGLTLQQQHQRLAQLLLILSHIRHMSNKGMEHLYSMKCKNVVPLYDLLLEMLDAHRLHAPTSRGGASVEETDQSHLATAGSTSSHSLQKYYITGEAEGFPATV

CC1(C)CC(O)CC(C)(C)N1
not listed: [17] | [18]
inactive: all other assays above

O=C(Oc1ccccc1)Oc1ccccc1
not listed: [7] | [9] | [10] | [16] | [18]
inactive: all other assays above

O=C(c1ccc(O)c(O)c1)c1ccc(O)cc1O
inactive: [1] | [2] | [17] | [12] | [13]
active: [3] 61 µM | [4] 24.3 µM | [8] 2.43 µM | [9] 1.37 µM | [11] 68.5 µM

C=CC(C)(CCC=C(C)C)OC=O (stereo not drawn)
not listed: [4] | [7] | [9] | [10] | [18]
inactive: all other assays above

O=C(O)c1cc(O)c2ccccc2c1O
active: [1] 34.4 µM | [2] 54.5 µM | [3] 27.3 µM | [5] 21.7 µM | [6] 9.69 µM | [7] 13.7 µM | [8] 1.72 µM | [11] 54.5 µM | [12] 30.6 µM
inactive: [17] | [9] | [14] | [15]

CC1=Nc2ccccc2C1(C)C
not listed: [4] | [9] | [10] | [11] | [14] | [18]
inactive: all other assays above

Cl[Si](Cl)(c1ccccc1)c1ccccc1
not listed: [9] | [10] | [11] | [18]
inactive: all other assays above

CC(N=C(NC#N)Nc1ccncc1)C(C)(C)C (stereo not drawn)
not listed: [3] | [9] | [10] | [12] | [14]
inactive: all other assays above

CCCCCc1ccc(Cl)cc1
not listed: [4] | [9] | [10] | [18]
inactive: all other assays above

CC(=O)CC(=O)Nc1ccc(S(=O)(=O)O)cc1
not listed: [7] | [15] | [18]
inactive: all other assays above

S=c1nccc[nH]1
not listed: [7] | [8] | [10] | [15] | [16] | [18]
inactive: all other assays above

CC(C)CCOC(=O)/C=C/c1ccccc1
not listed: [4] | [9] | [10] | [16] | [18]
inactive: all other assays above

CCCCCCCC
not listed: [9] | [10] | [18]
inactive: all other assays above

CCCC[P+](C)(CCCC)CCCC
active: [17] 19.6 µM
not listed: [8] | [18]
inactive: all other assays above

O=C(Nc1ccc2c(O)c(N=Nc3ccc(N=Nc4ccc(S(=O)(=O)O)cc4)cc3)c(S(=O)(=O)O)cc2c1)c1ccccc1
active: [1] 12.2 µM | [2] 27.3 µM | [3] 27.3 µM | [6] 10.9 µM | [7] 21.7 µM | [11] 21.7 µM
not listed: [5] | [12] | [18]
inactive: all other assays above

CC(C)CCCCCOC(=O)CCS
not listed: [9] | [10] | [11] | [18]
inactive: all other assays above
